Activity calls are given as the source filed them. Where a call stands in place of a potency, no number is given. Calls follow the shape of the dose curve; as a rule, active = well fitted cell-killing curve with a large enough effect in the repeat runs; inconclusive = weak or mixed curves, or effect the other way; inactive = flat fitted curve, though single readings scatter.
assay: qHTS assay to identify small molecule HDAC inhibitors - cell viability counter screen (AID 1259365); settings: HCT-116 viability, CellTiter-Glo ATP luminescence, 2 h; series mostly up to 92.4 µM; also: nearly all actives have a fitted effect of over 50% in size
Source text: U.S. Tox21 Program National Center for Advancing Translational Sciences [NCATS] NIH Chemical Genomics Center [NCGC] U.S. Environmental Protection Agency [EPA] National Institutes of Environmental Health Sciences [NIEHS] National Toxicology Program [NTP] U.S. Food and Drug Administration [FDA] Tox21 Assay Overview: Histone deacetylases (HDACs) are a group of epigenetic enzymes that regulate gene expression by histone deacetylation. HDACs are capable of introducing epigenetic modifications and such aberrations contribute to the onset and progression of several human diseases, thus making HDACs a popular therapeutic target. For identifying endogenous class I/II HDAC inhibitors a homogenous, luminogenic HDAC I/II cell based assay was used to measure the relative activity of class I and II HDACs from cells. Wild type HCT-116 cells were used to screen Tox21 compound libraries for identifying class I/II HDAC inhibitors.
Tox21 Assay Protocol Summary: HCT-116 cells were dispensed at 1,500 per well in 5uL of culture medium into white solid bottom 1536-well plates (Greiner Bio-One, Monroe, NC) using a Multidrop Combi (Thermo Scientific, Waltham, MA) dispenser. The assay plates were incubated at 37 C and 5% CO2 for an overnight, and then 23nL of compounds dissolved in DMSO and positive control were transferred using a Pintool station (Wako, San Diego, CA). The assay plates were incubated at 37C and 5% CO2 for 2hr. After compound treatment, 4uL of CellTiter-Glo reagent (Promega Corporation, Madison, WI) was added to each well of the assay plates using Flying Reagent Dispenser (FRD, Aurora Discovery, San Diego, CA) and incubated the assay plates at room temperature for 30min. The luminescence signal was quantified using a ViewLux plate reader (Perkin Elmer, Shelton, CT).

SMILES | Potency
COC(=O)/C=C\C(=O)OC | inactive
CCCCCCCCCCCCCC(=O)O | inactive
C=C1C[C@]23C[C@@]1(O)CC[C@H]2[C@@]12C=C[C@H](O)[C@@](C)(C(=O)O1)[C@H]2[C@@H]3C(=O)O | inactive
NC(=O)NC(N)=O | inactive
O=[N+]([O-])c1ccccc1C(F)(F)F | inactive
CCN(CC)CCNC(=O)c1ccc(N)cc1 | inactive
Oc1ccc(Cc2ccccc2O)cc1 | inactive
COc1ccc(N)c(OC)c1 | inactive
CC(C)=CCC/C(C)=C/C=O | inactive
OC1CCCCC1 | inactive
CC/C=C(\C(=O)N[C@@H]1C(=O)N2C(C(=O)OCOC(=O)C(C)(C)C)=C(COC(N)=O)CS[C@H]12)c1csc(N)n1 | inactive
CN=C(NC#N)NCCSCc1nc[nH]c1C | inactive
CCCN(CCC)C(=O)SCC | inactive
CCOC(=O)c1ccc(O)cc1 | inactive
O=Cc1ccc(CO)o1 | inactive
C=C(C)CC(C)(C)C | inactive
NC(N)=S | inactive
CC(COCC(C)OC(=O)c1ccccc1)OC(=O)c1ccccc1 (stereo not given) | inactive
CC(O)CNCC(C)O (stereo not given) | inactive
Cc1cc(C)c(O)c(C)c1 | inactive

SMILES | Potency
CC(=O)Nc1ccc(CC(=O)O)cc1 | inactive
O=C1C(N(CO)C(=O)NCO)N(CO)C(=O)N1CO (stereo not given) | inactive
COc1ccc([C@@H]2CC(=O)c3c(O)cc(O[C@@H]4O[C@H](CO[C@@H]5O[C@@H](C)[C@H](O)[C@@H](O)[C@H]5O)[C@@H](O)[C@H](O)[C@H]4O)cc3O2)cc1OC | inactive
C=CC(C)(C)C | inactive
Cc1ncc(CO)c(CO)c1O | inactive
OC[C@H]1O[C@@H](Oc2ccc(O)cc2)[C@H](O)[C@@H](O)[C@@H]1O | inactive
CCCCCCC(=O)O | inactive
Brc1ccc(Oc2ccc(Br)cc2)cc1 | inactive
Cc1ccc([N+](=O)[O-])cc1N | inactive
Cc1cc(C)cc(O)c1 | inactive
CCCCCC(C)=O | inactive
CCCCCNCCCCC | inactive
CCCOCC(C)O (stereo not given) | inactive
CC(=O)OCCC(C)C | inactive
CC(C)(C)NC[C@H](O)COc1nsnc1N1CCOCC1 | inactive
Nc1cccc(C(F)(F)F)c1 | inactive
CCCCC(=O)O | inactive
Nc1nc(N)c2nc(-c3ccccc3)c(N)nc2n1 | inactive
CC[N+](CC)(CC(=O)Nc1c(C)cccc1C)Cc1ccccc1 | inactive
O=c1n(CCCN2CCN(c3cccc(Cl)c3)CC2)nc2ccccn12 | inactive

From PubChem BioAssay (Tox21)
